40 compounds from PubChem BioAssay (NCATS) can be followed below.

Results filed as inconclusive are left out. Entries that show only a call come without a potency. Activity calls are given as the source filed them. Calls follow the shape of the full dose curve; tested in HEK293 reporter line.
Potency is read from the fitted curve at half-maximal effect.

One experiment in a line: qHTS for Inhibitors of the Functional Ribonucleoprotein Complex (vRNP) of Lassa (LASV) Arenavirus: LASV Primary Screen - GLuc reporter signal (AID 1347082). Also: nearly all actives have a fitted effect of over 60% in size. The conditions noted are these: LASV minigenome vRNP, Gaussia luciferase reporter; series mostly up to 57.5 µM. (In qHTS, concentration-response curves come from the screen itself.)
With `CCCCCCCCCCCCCCCC(=O)OC(CO)CO`, the Potency result is “inactive”.

As for `C[C@H]([C@@H](N)C(=O)N[C@@H](C(=O)O)[C@@H]1O[C@H](n2ccc(=O)[nH]c2=O)[C@@H](O)[C@H]1O)[C@@H](O)c1ccc(O)cn1`, the Potency result was “inactive”.

Regarding `CC(C)CC[C@@H](O)[C@](C)(O)C1CC[C@@]2(O)C3=CC(=O)[C@@H]4C[C@@H](O)[C@@H](O)C[C@]4(C)C3CC[C@]12C` (stereo not given in full), the Potency entry is “inactive”.

In the case of `OC(c1cc(C(F)(F)F)nc2c(C(F)(F)F)cccc12)C1CCCCN1` (stereo not given), the Potency result was “inactive”.

Regarding `COc1cc2c(cc1CC=C(C)C)C(=O)C[C@@H](c1ccc(O)cc1)O2`, the Potency result was “inactive”.

As for `CC1=CCC[C@@H]2[C@@](C)(CC/C(C)=C/C(=O)O)[C@H](C)CC[C@@]12C`, the Potency result was “inactive”.

Take `Cc1c[nH]c(C=C2C(=O)Nc3ccccc32)c1CCC(=O)O`: the Potency entry was “inactive”.

Regarding `CC(=O)OC[C@H]1O[C@@H](O[C@H]2C[C@]3(C)C(C[C@@H](O)C4C([C@]5(C)CC[C@@H](C(C)(C)O)O5)CC[C@]43C)[C@@]3(C)CC[C@H](O)C(C)(C)C23)[C@H](O[C@@H]2O[C@@H](C)[C@H](O)[C@@H](O)[C@H]2O)[C@@H](O)[C@@H]1O` (stereo not given in full), the Potency entry was “inactive”.

`CC(C)=CCCC(C)CC(=O)O` (stereo not given): the Potency entry was “inactive”.

Consider `CC(C)=CCCC(C)CC=O` (stereo not given), for which the Potency result was “inactive”.

For the compound `CC(=O)C1CCC2C3CCC4=CC(=O)C=CC4(C)C3C(=O)CC12C` (stereo not given), the Potency result was “inactive”.

As for `CC1(C)CCC[C@]2(C)[C@H]3Cc4cc(O)ccc4O[C@]3(C)CC[C@@H]12`, the Potency entry was “inactive”.

Take `C[C@@H]1[C@H](C)CC[C@]2(C(=O)O)CC[C@]3(C)C(=CC[C@@H]4[C@@]5(C)C[C@@H](O)[C@H](O)[C@@](C)(CO)[C@H]5CC[C@]43C)[C@@H]12`: the Potency entry is “inactive”.

Turning to `CC(C)CC(=O)OC(C)(C)[C@@H]1Cc2c(ccc3ccc(=O)oc23)O1`, the Potency entry is “inactive”.

Turning to `CCC(=O)O[C@]1(C(=O)CO)CC[C@H]2[C@@H]3CCC4=CC(=O)CC[C@]4(C)[C@@H]3CC[C@@]21C`, the Potency result was “inactive”.

Regarding `COc1cc(CCc2ccccc2)c(C(=O)O)c(O)c1C/C=C(/C)CCC=C(C)C`, the Potency result is “inactive”.

For the compound `CC12CCC(=O)C=C1CCC1C2C(O)CC2(C)C(O)CCC12` (stereo not given), the Potency entry was “inactive”.

`CC(=O)O[C@H]1CC[C@@]2(C)[C@H](C1)C(=O)C[C@H]1[C@@H]3CC[C@@H]4[C@@H](CN5C[C@@H](C)CC[C@H]5[C@@]4(C)O)[C@@H]3C[C@@H]12`: the Potency entry was “inactive”.

`c1coc(Cn2cccc2)c1`: the Potency result is “inactive”.

Regarding `CC1=CCC(C(C)C)C=C1` (stereo not given), the Potency result is “inactive”.

For the compound `O=CCCc1ccccc1`, the Potency entry is “inactive”.

Turning to `C[C@H]1OC(=O)CC[C@@H]2[C@]1(C)CCC1[C@@]2(C)CC[C@@]2(C)C3CC(C)(C)CC[C@]3(CO)CC[C@]12C` (stereo not given in full), the Potency entry is “inactive”.

With `CC(=O)OCC(=O)[C@@]1(O)CC[C@H]2[C@@H]3CCC4=CC(=O)CC[C@]4(C)[C@@H]3C(=O)C[C@@]21C`, the Potency entry is “inactive”.

Turning to `OC[C@H]1O[C@H](OCc2ccccc2)[C@H](O[C@@H]2OC[C@@H](O)[C@H](O)[C@H]2O)[C@@H](O)[C@@H]1O`, the Potency result is “inactive”.

Turning to `CCC(CC)C(=O)O`, the Potency entry was “inactive”.

With `CC(=O)C1CCC2(O)C3CCC4=CC(=O)CCC4(C)C3CCC12C` (stereo not given), the Potency entry was “inactive”.

As for `CCCCCCOC(=O)CCCCC`, the Potency result is “inactive”.

For `NC1(C(=O)N[C@@H](CCO)c2ccc(Cl)cc2)CCN(c2ncnc3[nH]ccc23)CC1`, the Potency was 0.968 µM (active).

Turning to `C[C@@H]1O[C@@H](O[C@H]2[C@H](O)[C@@H](O)[C@H](Oc3c(-c4ccc(O)c(O)c4)oc4cc(O)cc(O)c4c3=O)O[C@@H]2CO)[C@H](O)[C@H](O)[C@H]1O`, the Potency entry is “inactive”.

Turning to `COc1ccc(C(C)=O)cc1`, the Potency result was “inactive”.

With `CC1(C)C=C2[C@H]3CC[C@@H]4[C@@]5(C)CCC(=O)C(C)(C)[C@@H]5CC[C@@]4(C)[C@]3(C)CC[C@@]2(C(=O)O)CC1`, the Potency result is “inactive”.

With `COC(=O)C=CC(=O)OC`, the Potency is 6.11 µM (active).

As to `CC1CCC(C(C)(C)S)C(=O)C1` (stereo not given), the Potency result was “inactive”.

In the case of `CC1=CC(=O)CCC1`, the Potency entry was “inactive”.

As to `O=C(OCCc1ccccc1)c1ccccc1`, the Potency entry was “inactive”.

With `CC(=O)NCC(=O)N1[C@H]2CC[C@H]1c1cc(Nc3ncc(C(F)(F)F)c(NC4CCC4)n3)ccc12`, the Potency result was “inactive”.

With `COc1ccc2c(c1)CC1c3c(cc4c(c3-2)OCO4)CC[N+]1(C)[O-]` (stereo not given), the Potency entry is “inactive”.

For the compound `CC1(C)CC[C@]2(C(=O)O)[C@H](O)C[C@]3(C)C(=CCC4[C@@]5(C)C[C@H](O)[C@H](O)[C@@](C)(CO)C5CC[C@]43C)[C@@H]2C1` (stereo not given in full), the Potency entry is “inactive”.

On to `COC(=O)CC(C)CCC=C(C)C` (stereo not given), for which the Potency entry was “inactive”.

Regarding `CC1(C)OC(=O)C=C[C@]2(C)[C@H]3CC[C@@]4(C)[C@H](c5ccoc5)OC(=O)[C@H]5O[C@]54[C@]3(C)C(=O)C[C@@H]12`, the Potency result was “inactive”.

Another experiment is described as follows: qHTS for Inhibitors of the Functional Ribonucleoprotein Complex (vRNP) of Lassa (LASV) Arenavirus: Viability assay - alamar blue signal for LASV Primary Screen (AID 1347083). Also: nearly all actives have a fitted effect of over 80% in size. The conditions noted are these: cell viability, alamar blue fluorescence (LASV minigenome counter-screen); series mostly up to 57.5 µM.
Take `CCCCCCCCCCCCCCCC(=O)OC(CO)CO`: the Potency entry is “inactive”.

On to `C[C@H]([C@@H](N)C(=O)N[C@@H](C(=O)O)[C@@H]1O[C@H](n2ccc(=O)[nH]c2=O)[C@@H](O)[C@H]1O)[C@@H](O)c1ccc(O)cn1`, for which the Potency result was “inactive”.

Regarding `CC(C)CC[C@@H](O)[C@](C)(O)C1CC[C@@]2(O)C3=CC(=O)[C@@H]4C[C@@H](O)[C@@H](O)C[C@]4(C)C3CC[C@]12C` (stereo not given in full), the Potency entry is “inactive”.

Consider `OC(c1cc(C(F)(F)F)nc2c(C(F)(F)F)cccc12)C1CCCCN1` (stereo not given), for which the Potency entry was “inactive”.

For `COc1cc2c(cc1CC=C(C)C)C(=O)C[C@@H](c1ccc(O)cc1)O2`, the Potency entry was “inactive”.

For `CC1=CCC[C@@H]2[C@@](C)(CC/C(C)=C/C(=O)O)[C@H](C)CC[C@@]12C`, the Potency entry is “inactive”.

As to `Cc1c[nH]c(C=C2C(=O)Nc3ccccc32)c1CCC(=O)O`, the Potency result is “inactive”.

Consider `CC(=O)OC[C@H]1O[C@@H](O[C@H]2C[C@]3(C)C(C[C@@H](O)C4C([C@]5(C)CC[C@@H](C(C)(C)O)O5)CC[C@]43C)[C@@]3(C)CC[C@H](O)C(C)(C)C23)[C@H](O[C@@H]2O[C@@H](C)[C@H](O)[C@@H](O)[C@H]2O)[C@@H](O)[C@@H]1O` (stereo not given in full), for which the Potency entry is “inactive”.

As to `CC(C)=CCCC(C)CC(=O)O` (stereo not given), the Potency result was “inactive”.

On to `CC(C)=CCCC(C)CC=O` (stereo not given), for which the Potency result was “inactive”.

Turning to `CC(=O)C1CCC2C3CCC4=CC(=O)C=CC4(C)C3C(=O)CC12C` (stereo not given), the Potency result was “inactive”.

With `CC1(C)CCC[C@]2(C)[C@H]3Cc4cc(O)ccc4O[C@]3(C)CC[C@@H]12`, the Potency result is “inactive”.

With `C[C@@H]1[C@H](C)CC[C@]2(C(=O)O)CC[C@]3(C)C(=CC[C@@H]4[C@@]5(C)C[C@@H](O)[C@H](O)[C@@](C)(CO)[C@H]5CC[C@]43C)[C@@H]12`, the Potency result is “inactive”.

On to `CC(C)CC(=O)OC(C)(C)[C@@H]1Cc2c(ccc3ccc(=O)oc23)O1`, for which the Potency entry was “inactive”.

Turning to `CCC(=O)O[C@]1(C(=O)CO)CC[C@H]2[C@@H]3CCC4=CC(=O)CC[C@]4(C)[C@@H]3CC[C@@]21C`, the Potency result was “inactive”.

In the case of `COc1cc(CCc2ccccc2)c(C(=O)O)c(O)c1C/C=C(/C)CCC=C(C)C`, the Potency entry is “inactive”.

Regarding `CC12CCC(=O)C=C1CCC1C2C(O)CC2(C)C(O)CCC12` (stereo not given), the Potency result was “inactive”.

On to `CC(=O)O[C@H]1CC[C@@]2(C)[C@H](C1)C(=O)C[C@H]1[C@@H]3CC[C@@H]4[C@@H](CN5C[C@@H](C)CC[C@H]5[C@@]4(C)O)[C@@H]3C[C@@H]12`, for which the Potency entry is “inactive”.

For the compound `c1coc(Cn2cccc2)c1`, the Potency entry is “inactive”.

Take `CC1=CCC(C(C)C)C=C1` (stereo not given): the Potency result is “inactive”.

With `O=CCCc1ccccc1`, the Potency result was “inactive”.

As to `C[C@H]1OC(=O)CC[C@@H]2[C@]1(C)CCC1[C@@]2(C)CC[C@@]2(C)C3CC(C)(C)CC[C@]3(CO)CC[C@]12C` (stereo not given in full), the Potency result was “inactive”.

For `CC(=O)OCC(=O)[C@@]1(O)CC[C@H]2[C@@H]3CCC4=CC(=O)CC[C@]4(C)[C@@H]3C(=O)C[C@@]21C`, the Potency entry is “inactive”.

In the case of `OC[C@H]1O[C@H](OCc2ccccc2)[C@H](O[C@@H]2OC[C@@H](O)[C@H](O)[C@H]2O)[C@@H](O)[C@@H]1O`, the Potency entry is “inactive”.

For the compound `CCC(CC)C(=O)O`, the Potency entry is “inactive”.

As for `CC(=O)C1CCC2(O)C3CCC4=CC(=O)CCC4(C)C3CCC12C` (stereo not given), the Potency result is “inactive”.

Take `CCCCCCOC(=O)CCCCC`: the Potency result was “inactive”.

Take `NC1(C(=O)N[C@@H](CCO)c2ccc(Cl)cc2)CCN(c2ncnc3[nH]ccc23)CC1`: the Potency is 0.385 µM (active).

In the case of `C[C@@H]1O[C@@H](O[C@H]2[C@H](O)[C@@H](O)[C@H](Oc3c(-c4ccc(O)c(O)c4)oc4cc(O)cc(O)c4c3=O)O[C@@H]2CO)[C@H](O)[C@H](O)[C@H]1O`, the Potency entry was “inactive”.

Take `COc1ccc(C(C)=O)cc1`: the Potency entry was “inactive”.

As to `CC1(C)C=C2[C@H]3CC[C@@H]4[C@@]5(C)CCC(=O)C(C)(C)[C@@H]5CC[C@@]4(C)[C@]3(C)CC[C@@]2(C(=O)O)CC1`, the Potency entry is “inactive”.

For `COC(=O)C=CC(=O)OC`, the Potency was 4.85 µM (active).

`CC1CCC(C(C)(C)S)C(=O)C1` (stereo not given): the Potency entry was “inactive”.

For `CC1=CC(=O)CCC1`, the Potency entry is “inactive”.

As to `O=C(OCCc1ccccc1)c1ccccc1`, the Potency entry is “inactive”.

Consider `CC(=O)NCC(=O)N1[C@H]2CC[C@H]1c1cc(Nc3ncc(C(F)(F)F)c(NC4CCC4)n3)ccc12`, for which the Potency was 3.43 µM (active).

Consider `COc1ccc2c(c1)CC1c3c(cc4c(c3-2)OCO4)CC[N+]1(C)[O-]` (stereo not given), for which the Potency result is “inactive”.

As to `CC1(C)CC[C@]2(C(=O)O)[C@H](O)C[C@]3(C)C(=CCC4[C@@]5(C)C[C@H](O)[C@H](O)[C@@](C)(CO)C5CC[C@]43C)[C@@H]2C1` (stereo not given in full), the Potency entry is “inactive”.

Take `COC(=O)CC(C)CCC=C(C)C` (stereo not given): the Potency entry was “inactive”.

For the compound `CC1(C)OC(=O)C=C[C@]2(C)[C@H]3CC[C@@]4(C)[C@H](c5ccoc5)OC(=O)[C@H]5O[C@]54[C@]3(C)C(=O)C[C@@H]12`, the Potency entry was “inactive”.
